Results published in PubChem BioAssay AID602292 (National Center for Advancing Translational Sciences (NCATS), 2012).
Out of some 1,300 compounds screened, about 380 (29%) were called active. About 37% were inconclusive and are not listed. Some of the results follow. A number with no mark means an inactive call. The call rests on the fitted dose curve; in most records, active means well fitted inhibition curve with a large enough effect; inconclusive means small, poorly fitted or top-dose-only effect; inactive means flat fitted curve, though single readings scatter.

What follows are compounds tested against Thyrotropin receptor (Homo sapiens) (UniProt P16473) (assay: qHTS for antagonists of the Thyroid Stimulation Hormone Receptor: Hit Validation in Primary Screen). Conditions: TSHR-expressing cells, cAMP antagonist mode; series mostly up to 58 µM; activity change, negative = inhibition: at the top concentration.
In short: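 TSHR-expressing cells were pretreated with compound, then stimulated with TSH at EC80 (4nM final) for 2 hours at 37 deg C. Cellular cAMP measured by competitive HTRF (anti-cAMP cryptate, cAMP-d2) after 30 min at room temperature.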
Further: nearly all actives have a fitted effect of over 80% in size.
On the % scale 0 is the no-effect control and ±100 the full control effect; potency means the concentration at half of the fitted maximal effect.
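Wherever activity change, negative = inhibition is given: cAMP by competitive HTRF where cellular cAMP lowers the 665 nm FRET signal.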

Thyrotropin receptor (Homo sapiens), sequence (P16473 whole entry, looked up): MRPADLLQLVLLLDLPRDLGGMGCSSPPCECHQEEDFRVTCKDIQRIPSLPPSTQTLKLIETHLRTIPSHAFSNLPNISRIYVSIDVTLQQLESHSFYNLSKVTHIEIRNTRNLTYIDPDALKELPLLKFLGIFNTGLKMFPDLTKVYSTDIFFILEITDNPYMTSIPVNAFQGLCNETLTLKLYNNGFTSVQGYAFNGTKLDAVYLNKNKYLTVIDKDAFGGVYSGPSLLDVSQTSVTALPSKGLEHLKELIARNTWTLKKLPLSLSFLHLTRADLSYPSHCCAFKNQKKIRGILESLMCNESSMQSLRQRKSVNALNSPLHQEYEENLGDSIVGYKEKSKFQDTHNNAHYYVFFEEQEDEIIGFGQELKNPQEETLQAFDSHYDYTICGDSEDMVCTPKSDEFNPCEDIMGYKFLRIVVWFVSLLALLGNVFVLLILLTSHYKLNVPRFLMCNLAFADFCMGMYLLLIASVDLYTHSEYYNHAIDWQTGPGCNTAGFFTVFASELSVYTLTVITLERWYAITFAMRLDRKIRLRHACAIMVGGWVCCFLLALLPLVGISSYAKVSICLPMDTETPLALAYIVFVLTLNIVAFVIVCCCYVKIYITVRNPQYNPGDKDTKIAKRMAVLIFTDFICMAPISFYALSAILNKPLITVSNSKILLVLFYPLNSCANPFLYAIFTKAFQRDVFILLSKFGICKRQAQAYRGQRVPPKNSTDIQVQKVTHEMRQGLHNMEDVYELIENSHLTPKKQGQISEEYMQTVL

Row | SMILES | activity change, negative = inhibition | Potency
1 | COc1cc(/C=C/C(=O)c2ccc(NS(=O)(=O)c3ccc(C)cc3)cc2)ccc1OC(F)F | -7.78% | –
2 | CC1CCCC(N2CCN(S(=O)(=O)c3ccccc3)CC2)C1 (stereo unspecified) | -2.71% | –
3 | c1ccc(CNc2ncnc3scc(-c4cccs4)c23)nc1 | – | 21.3 µM (active)
4 | CC1CN(C(=O)CCn2c(=O)oc3ccccc32)CC(C)O1 (stereo unspecified) | -1.5% | –
5 | CCN(CCCNC(=O)Cn1ncc2c([nH]c3ccc(C)cc32)c1=O)c1cccc(C)c1 | -2.65% | –
6 | CC1Cc2ccccc2N1C(=O)COC(=O)/C=C/c1cccc(F)c1 (stereo unspecified) | – | 30.1 µM (active)
7 | Cc1ccccc1C(=O)Nc1nnc(SCC(=O)NC2CC2)s1 | -11.8% | –
8 | COc1ccc(CCNC2=C(Cl)C(=O)N(CCc3ccc(OC)c(OC)c3)C2=O)cc1OC | – | 21.3 µM (active)
9 | O=C(Nc1ccc(Cl)c(Cl)c1)c1cccc(S(=O)(=O)NCc2cccnc2)c1 | – | 13.5 µM (active)
10 | COc1ccc(NC(=O)/C(Cl)=C(/Cl)S(=O)Cc2ccccc2Cl)cn1 (stereo unspecified) | – | 21.3 µM (active)
11 | Clc1ccccc1CN(Cc1ccccc1)c1ncnc2nc[nH]c12 | – | 26.9 µM (active)
12 | Fc1cccc(Cl)c1CNCc1cccnc1 | -6.25% | –
13 | COCc1c(C(=O)Nc2cccc(S(=O)(=O)N3CCCCC3)c2)oc2ccccc12 | -16.5% | –
14 | COc1ccc(C(CC(=O)N2CCOCC2)c2c(OC)cc(OC)c3c(-c4ccccc4)cc(=O)oc23)cc1 (stereo unspecified) | -7.58% | –
15 | COC(=O)C1C(=O)NC(SC)=C(C#N)C1c1ccccc1 (stereo unspecified) | -3.77% | –
16 | COc1cccc(CNC(=O)CCCC(=O)NC(C)CCc2ccccc2)c1 (stereo unspecified) | -4.18% | –
17 | O=S(=O)(Nc1cc(Cl)ccc1-n1cncn1)c1cc(Br)ccc1Br | – | 15.1 µM (active)
18 | O=C(c1ccco1)N1CCN(c2ncnc3c2nnn3Cc2ccccc2Cl)CC1 | – | 30.1 µM (active)
19 | CN(Cc1ccco1)S(=O)(=O)c1csc(C(N)=O)c1 | -3.34% | –
20 | COc1ccc(Cl)cc1NC(=O)C1CCN(C(=O)C2CC(=O)N(c3ccc(C)cc3)C2)CC1 (stereo unspecified) | -4.9% | –
21 | O=C(NN=C1CCCC1)c1cc(Cl)cc(Cl)c1O | -9.28% | –
22 | CC(C)C(c1nnnn1Cc1ccco1)N1CCN(c2nc3ccccc3s2)CC1 (stereo unspecified) | – | 30.1 µM (active)
23 | c1ccc2c(CSc3ncnc4nc[nH]c34)cccc2c1 | – | 30.1 µM (active)
24 | CC(=O)N1CCc2cc(Br)cc(S(=O)(=O)N3CCC(C(=O)O)CC3)c21 | -11.2% | –

Row | SMILES | activity change, negative = inhibition | Potency
25 | Cc1ccc(CN2C(=O)c3ccccc3Sc3ccc(C(=O)NCCN4CCOCC4)cc32)cc1 | -8.21% | –
26 | C=CC(C)(C)c1c2occc2c(O)c2ccc(=O)oc12 | – | 16.9 µM (active)
27 | Cn1c(N)c(Sc2ccccc2[N+](=O)[O-])c(=O)n(C)c1=O | -4.78% | –
28 | CCOC(=O)C1=C(C)Nc2ccccc2N=C1NC(=O)c1cc(C)on1 | -4.52% | –
29 | O=C1NC(=S)S/C1=C\c1cc2ccccc2nc1N1CCCCC1 | – | 13.5 µM (active)
30 | O=C(Nc1ccc([N+](=O)[O-])cc1Cl)c1cc(Cl)ccc1O | – | 0.338 µM (active)
31 | C=CCC1(CC=C)CCCN1C(=O)c1cc(COc2ccc(C)nc2)on1 | – | 15.1 µM (active)
32 | CCC(=O)OCCNc1cc(Sc2nc3ccccc3[nH]2)c2nonc2c1[N+](=O)[O-] | – | 23.9 µM (active)
33 | COc1ccc(-c2c(C(F)(F)F)[nH]n3c(=O)cc(-c4ccccc4)nc23)cc1 | – | 19 µM (active)
34 | Cc1ccc(-n2[nH]c(C)c(/C=N/Nc3ccc([N+](=O)[O-])cc3[N+](=O)[O-])c2=O)cc1C | – | 2.39 µM (active)
35 | O=C1CSc2nc3ccccc3n21 | -1.58% | –
36 | Cc1ccc(C(=O)Nc2ccc(Br)c(C(F)(F)F)c2)cc1 | – | 23.9 µM (active)
37 | CN(C)c1ccc(/C=C/c2cc[n+](C)cc2)cc1 | – | 37.9 µM (active)
38 | Cc1cccc2c1-c1sc(C(=O)NCCCN3CCCC(C)C3)cc1CO2 (stereo unspecified) | -9.68% | –
39 | COC(=O)Cc1c(C)[nH]n(-c2cc(Cl)cc(Cl)c2)c1=O | -7.75% | –
40 | COc1ccc2[nH]c3c(NCCC4=CCCCC4)ncnc3c2c1 | – | 4.78 µM (active)
41 | O=C(Nc1nc(-c2cccs2)cs1)c1cccc(S(=O)(=O)N2CCCCCC2)c1 | -9.77% | –
42 | CC(=O)N/N=C\c1ccccc1OC/C=C/c1ccccc1 | -2.79% | –
43 | O=C(N/N=C/c1cccc(Oc2ccc([N+](=O)[O-])cc2[N+](=O)[O-])c1)c1cncc(Br)c1 | – | 30.1 µM (active)
44 | CC(C)Oc1ccc(C(=O)NCCNC(=O)c2ccco2)cc1 | -4.87% | –
45 | CC[n+]1c(/C=C/c2ccc(N(C)C)cc2)ccc2ccccc21 | – | 26.9 µM (active)
46 | O=C1c2cccnc2C(=O)N1Cc1ccc(S(=O)(=O)N2CCN(c3ccc(Cl)cc3)CC2)cc1 | -7.87% | –
47 | COc1ccc(-c2nnc(CSc3nc4ccccc4c(=O)n3CC3CCCO3)o2)cc1OC (stereo unspecified) | -0.893% | –
48 | CCOc1ccccc1NC(=O)C1(S(=O)(=O)c2ccc(Cl)cc2)CC1 | -5.39% | –

Row | SMILES | activity change, negative = inhibition | Potency
49 | COc1ccc(NC(=S)N(CCCN2CCOCC2)C(C)c2cc3cccc(OC)c3o2)cc1 (stereo unspecified) | 0.0576% | –
50 | CCc1ccc(-c2nnn(CCC(=O)OC)n2)cc1 | -0.749% | –
51 | CC1=NN(C(N)=S)C(=O)C1N=Nc1ccc(Cl)cc1Cl (stereo unspecified) | – | 30.1 µM (active)
52 | Cc1ccc(CNC(=O)CSc2nnc3c(n2)[nH]c2ccccc23)cc1 | -0.519% | –
53 | CC(=O)c1cccc(NC(=O)CCCSc2ccccc2)c1 | -8.01% | –
54 | Cc1nn(Cc2ccccc2)c(C)c1NC(=O)c1noc2c1CCc1ccccc1-2 | – | 37.9 µM (active)
55 | O=C(COC(=O)C12CC3CC(CC(Br)(C3)C1)C2)Nc1cccc(S(=O)(=O)N2CCOCC2)c1 | – | 23.9 µM (active)
56 | CSc1ccccc1OCc1cc(C(=O)NC2CCc3ccccc32)no1 (stereo unspecified) | -4.75% | –
57 | Cc1ccccc1NC(=O)C1C2CCCCC21 (stereo unspecified) | -5.88% | –
58 | O=c1[nH]c(C2CCN(S(=O)(=O)c3cccc(Cl)c3)CC2)nc2c1nnn2Cc1ccccc1 | -3.4% | –
59 | COc1ccc(-c2csc3ncn(Cc4ccccc4)c(=O)c23)cc1 | -4.81% | –
60 | O=C(Nc1ccc(N2CCN(C(=O)c3ccccc3)CC2)cc1)c1cc2ccccc2o1 | – | 23.9 µM (active)
61 | CCSC1=NSC2=NC(=O)/C(=C\c3coc4ccccc4c3=O)C(=N)N12 | – | 1.69 µM (active)
62 | CN(C)S(=O)(=O)Oc1cccc(C(=O)Nc2ccc(Cl)c(Cl)c2)c1 | – | 26.9 µM (active)
63 | O=C(O)c1ccc(NC2=C(Cl)C(=O)c3ccccc3C2=O)cc1 | – | 30.1 µM (active)
64 | CC1=C/C(=N\OS(=O)(=O)c2ccccc2)C(C)=CC1=O | – | 4.78 µM (active)
65 | O=C(CCC(=O)Nc1ccccc1)N/N=C/c1ccncc1 | -9.39% | –
66 | CC(=O)OCCNc1cc(Sc2nc3ccccc3[nH]2)c2nonc2c1[N+](=O)[O-] | – | 26.9 µM (active)
67 | Nc1ccc(C(=O)NC2CCSc3ccccc32)cc1[N+](=O)[O-] (stereo unspecified) | -14.1% | –
68 | CSCc1cc(N2CCOCC2)nc(SCc2ccc(Cl)cc2Cl)n1 | -10.1% | –
69 | N#C/C(=N\Nc1cccc([N+](=O)[O-])c1)C(=O)c1ccc(Br)cc1 | – | 15.1 µM (active)
70 | CCOC(=O)C1(CCOc2ccccc2)CCN(Cc2cccc(OC)c2O)CC1 | 1.47% | –
71 | CC(C)S(=O)(=O)C1=NSC2=NC(=O)/C(=C\c3ccc(-c4ccccc4)o3)C(=N)N21 | – | 3.79 µM (active)
72 | CCc1ccc(NS(=O)(=O)c2cc3[nH]c(=O)c(=O)[nH]c3cc2C)cc1 | -0.0576% | –

Row | SMILES | activity change, negative = inhibition | Potency
73 | COc1cc(C(=O)N/N=C/c2cn(Cc3ccccc3)c3ccccc23)ccc1O | -12% | –
74 | O=[N+]([O-])c1cccc(S(=O)(=O)Nc2nc3ccccc3nc2Nc2cccc(S(=O)(=O)N3CCCCC3)c2)c1 | – | 12 µM (active)
75 | Cc1ccc(-n2nc3c(=O)n(C(C)C(=O)NC4CC4)nc(C)c3c2C)cc1 (stereo unspecified) | -5.96% | –
76 | CC1CC(=O)N(c2ccc(C(C)C)cc2)C(=O)C1 | -1.5% | –
77 | CC(C)(C)OC(=O)N1CCC(CC2CC(c3cccc(Br)c3)=NO2)(C(=O)NCC2CCCCC2)CC1 (stereo unspecified) | -6.34% | –
78 | CCCCNC(=O)c1sc(=S)n2c1[nH]c(=O)c1ccccc12 | – | 4.78 µM (active)
79 | CC1=CCC2C(=O)N(c3ccc(C(=O)Nc4ccccc4Cl)cc3)C(=O)C2C1 (stereo unspecified) | -3.11% | –
80 | Cn1c(CNC(=O)C(Cc2ccccc2)NC(=O)c2ccccc2)cc(=O)n(C)c1=O (stereo unspecified) | -1.24% | –
81 | CC(C)C1Nc2ccc(C(=O)N3CCN(c4ccccn4)CC3)cc2NC1=O (stereo unspecified) | -6.86% | –
82 | COc1ccc(CCNC(=O)c2ccc(Cl)c(S(=O)(=O)N3CCCCCC3)c2)cc1 | – | 16.9 µM (active)
83 | CC(C)(C)C(=O)NC(=S)NNC(=O)c1ccc(-c2ccccc2)cc1 | -18.8% | –
84 | N#Cc1nc(-c2ccccc2)oc1N1CCN(C(=O)c2ccco2)CC1 | -13.5% | –
85 | Cc1onc(-c2ccccc2)c1NC(=O)N(Cc1ccccc1)C(C)C | -7.43% | –
86 | CC(C)N(Cc1ccccc1)C(=O)COC(=O)c1cnc(Cl)c(Cl)c1 | – | 23.9 µM (active)
87 | COc1ccc(CC(=O)Nc2cccc(-c3nnc(-c4cccc(C)c4)o3)c2)cc1OC | – | 4.26 µM (active)
88 | Cc1nn(-c2ccc(N3CCOCC3)nn2)c(C)c1CCC(=O)NCc1ccccc1F | -2.51% | –
89 | COc1ccc(N2CCN(c3ncnc4sc(C(=O)NCC5CCCO5)c(C)c34)CC2)cc1 (stereo unspecified) | -1.12% | –
90 | COc1cc(C(C)=O)ccc1OCC(=O)Nc1ccc(C)c(S(=O)(=O)N2CCCCCC2)c1 | – | 19 µM (active)
91 | COc1cccc(CNC(=O)c2nnn(CC(=O)Nc3cc(Cl)ccc3C)c2N)c1 | -6.45% | –
92 | O=c1cc(-c2ccccc2)nc2c(-c3ccccc3)c(C(F)(F)F)[nH]n12 | – | 6.01 µM (active)
93 | CC(=O)Oc1c(I)cc(I)cc1C(=O)Nc1ccc(Cl)cc1 | – | 1.9 µM (active)
94 | Nc1c(C(=O)NCc2ccc3c(c2)OCO3)nnn1CC(=O)Nc1ccc(Br)cc1 | -2.74% | –
95 | COc1ccc(NS(=O)(=O)c2cc(-c3cnc(C4CC4)o3)ccc2C)cc1 | – | 26.9 µM (active)
96 | COc1ccc2cc(/C=C3\SC(=S)NC3=O)c(N3CCOCC3)nc2c1 | – | 3.38 µM (active)
